Only some compounds are listed: those with a hit (about 12% of all), similar ones and a draw of the others.
JMJD2A Tudor inh: blocks the human JMJD2A Tudor domain; O75164; AID 504339; actives 4.4% (n = 390,000); Potency, µM (top dose mostly 114 µM), for inactives: at the highest dose activity change, negative = inhibition, usual class: inhibitors; AlphaScreen JMJD2A-Tudor / H3K4me3 peptide binding; also: potency is read from the fitted curve at half-maximal effect; % is scaled to controls: 0 for no effect and ±100 for the full control effect; nearly all actives have a fitted effect of over 50% in size
G9a inh-1: inhibitors of human histone lysine methyltransferase G9a; G9a H3K9 monomethylation, AlphaScreen, 2 h; Potency, µM (top dose mostly 102 µM), inactives show top-dose activity, negative = inhibition, hits mostly inhibitors; AID 504332; actives 8.8% (n = 350,000); Q96KQ7; also: potency is read from the fitted curve at half-maximal effect; % is scaled to controls: 0 for no effect and ±100 for the full control effect; nearly all actives have a fitted effect of over 75% in size
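AlphaScreen detection with an anti-monomethyl H3K9 antibody quantified product after a 2 h room-temperature reaction containing 500 nM biotinylated H3K9 peptide, 20 µM SAM and 20 nM enzyme, which had been preincubated 15 min with compound.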
HP1b binding inh: HP1-beta chromodomain-methylated histone interaction inhibition; P83916; AlphaScreen HP1-beta / biotin-H3K9me3 peptide binding; Potency, µM (doses to about 114 µM), inactives show top-dose activity change, negative = inhibition, hits mostly inhibitors; actives 0.56% (n = 390,000); AID 540317; also: potency is read from the fitted curve at half-maximal effect; nearly all actives have a fitted effect of over 70% in size
Target sequence (P83916 whole entry, looked up): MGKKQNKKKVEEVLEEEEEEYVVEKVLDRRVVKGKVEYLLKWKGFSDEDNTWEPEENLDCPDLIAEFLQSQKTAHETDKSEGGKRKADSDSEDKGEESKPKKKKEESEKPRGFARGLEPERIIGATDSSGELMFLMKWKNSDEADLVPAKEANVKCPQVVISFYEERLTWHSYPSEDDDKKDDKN
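Compound inhibition of the preformed complex between 50 nM HP1-beta and 50 nM biotinylated H3K9me3 peptide was read by AlphaScreen. Buffer was PBS pH 7.4 with 0.01% Tween-20. Incubations ran 30 min at room temperature, with 10 ug/mL donor/acceptor beads.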
BAZ2B inh: inhibitors of human BAZ2B bromodomain | Q9UIF8 | AlphaScreen BAZ2B-H3K14Ac peptide displacement | Potency, µM (top dose mostly 114 µM), without a hit: at the highest dose activity change, negative = inhibition, usual class: inhibitors | actives 4.4% (n = 360,000) | AID 504333; also: potency is read from the fitted curve at half-maximal effect; % is scaled to controls: 0 for no effect and ±100 for the full control effect; nearly all actives have a fitted effect of over 60% in size
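Protein-peptide AlphaScreen: BAZ2B 50 nM, b-H3K14Ac 50 nM, 1x PBS pH 7.4 + 0.01% Tween-20. Preincubation 30 min RT; cpd 30 min RT (top 110 uM); beads 20 min RT, light-protected.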
Sfp inh: inhibitors of Bacillus subtilis Sfp phosphopantetheinyl transferase. Q9F4F7. Biochemical Sfp PPTase activity, qHTS. Potency, µM, without a hit: largest response in the series, negative = inhibition, usual class: inhibitors. actives 3.5% (n = 310,000). AID 1490;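 also: the enzyme is Sfp with the accession as filed and its product quenches rhodamine fluorescence; potency is read from the fitted curve at half-maximal effect; 0% = enzyme reaction without inhibitor and -100% = no enzyme wells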
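Fluorescence-quenching assay: 15 nM Sfp-PPTase preincubated 15 min at room temperature with compound, then 5 uM rhodamine-CoA and 12.5 uM BHQ-2-labelled YbbR peptide added. Fluorescence (ex 525/em 598 nm) read at start and after 30 min; difference gives rate.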
L3MBTL1 inh: blocks human L3MBTL1. Q9Y468. AlphaScreen L3MBTL1–H3K9me1 peptide binding. Potency, µM (top dose mostly 57.1 µM), for the others: at the highest dose activity, negative = inhibition, actives largely listed as inhibitors. actives 0.66% (n = 230,000); also: potency is read from the fitted curve at half-maximal effect; % is scaled to controls: 0 for no effect and ±100 for the full control effect; nearly all actives have a fitted effect of over 60% in size
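First, the protein-peptide complex forms for 30 min at room temperature (L3MBTL1 50 nM, biotinylated H3K9me1 peptide 75 nM). Next, compounds are pin-transferred and incubated 30 min. Finally, AlphaScreen beads are added and read after 30 min.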
JMJD2E inh-1: blocks human JMJD2E demethylase activity; Potency, µM (highest dose often 57 µM), for inactives: at the top dose activity, negative = inhibition, usual class: inhibitors; actives 89% (n = 130); JMJD2E demethylase, FDH-coupled NADH fluorescence; shares compounds with BAZ2B inh; AID 493212
Target sequence (B2RXH2 1-337 limits assumed): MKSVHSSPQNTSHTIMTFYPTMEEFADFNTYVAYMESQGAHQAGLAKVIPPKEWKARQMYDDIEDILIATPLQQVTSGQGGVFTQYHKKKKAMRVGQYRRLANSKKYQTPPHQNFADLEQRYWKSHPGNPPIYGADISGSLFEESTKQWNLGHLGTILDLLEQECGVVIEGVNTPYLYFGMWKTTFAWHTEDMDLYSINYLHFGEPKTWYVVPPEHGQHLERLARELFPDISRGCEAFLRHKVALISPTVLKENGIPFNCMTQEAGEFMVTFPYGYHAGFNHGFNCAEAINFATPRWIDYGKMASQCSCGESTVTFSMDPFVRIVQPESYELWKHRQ
ME-1 growth: ME-1 cell growth inhibition. Potency, µM (titrated, usually from 56.1 µM), without a hit: at the highest dose activity change, negative = inhibition, hits mostly inhibitors. actives 20% (n = 140). ME-1 cell proliferation, ATP luminescence, 48 h. shares compounds with BAZ2B inh. AID 504370
JMJD2E inh-2: confirmation of inhibitors of human JMJD2E demethylase. shares compounds with JMJD2A Tudor inh. Recombinant JMJD2E, FDH-coupled NADH fluorescence (FDH is formaldehyde dehydrogenase). Potency, µM (series often up to 56.8 µM), without a hit: at the highest dose activity change, negative = inhibition, most hits filed as inhibitors. actives 93% (n = 140). AID 2677
FDH counter: blocks Pseudomonas putida formaldehyde dehydrogenase, flagging JMJD2E artifacts; Potency, µM (series often up to 56.7 µM), for the others: at the top dose activity, negative = inhibition, actives largely listed as inhibitors; actives 10% (n = 140); FDH enzyme assay, NADH fluorescence kinetic; shares compounds with JMJD2A Tudor inh
G9a inh-2: inhibits human G9a histone lysine methyltransferase, hit confirmation | shares compounds with JMJD2A Tudor inh | G9a H3K9 monomethylation, AlphaScreen, 2 h | Potency, µM, most hits filed as inhibitors | actives 89% (n = 370); also: potency is read from the fitted curve at half-maximal effect; nearly all actives have a fitted effect of over 65% in size
* marks the source's active call; other numbers are inactive results; ? = inconclusive; . = not tested or not shown; ! = not active in a repeat; [ ] = dose if it differs, or a comment. Calls follow the shape of the dose curve; as a rule, active = well fitted curve in the direction sought with a large enough effect; inconclusive = small, poorly fitted or top-dose-only effect, or another doubt; inactive = no such curve, though single readings can be large; an effect the other way counts as inactive or inconclusive.

SMILES	JMJD2A Tudor inh	G9a inh-1	HP1b binding inh	BAZ2B inh	Sfp inh	L3MBTL1 inh	others
c1ccc([Se]c2c(-c3ccccc3)[se]c3ccccc23)cc1	.	85%[59 µM]	.	.	1%	.
Cc1ccc(N)c(C(=O)c2ccccc2)c1	?	?	-13%	?	5%	-17%
O=C(O)CCCCC1SCC2NC(=O)NC21 (centres undefined)	11µM*	7.9µM*!	?	0.79µM*	14%	?	ME-1 growth=-13%
CC[n+]1c(-c2ccccc2)c2cc(N)ccc2c2ccc(N)cc21	?	13µM*	?	.	?	.	ME-1 growth=10µM*
O=C1/C(=C\c2ccc([N+](=O)[O-])cc2)N2CCC1CC2	-36%	?	-22%	?	-6%	-2%
CC(=O)[C@@H]1CC[C@@H]2[C@@H]3CCC4=CC(=O)CC[C@@]4(C)[C@H]3CC[C@]21C	.	22%[21.5 µM]	.	.	7%	.
CN1Cc2ccccc2[C@@H]2c3cccc4[nH]cc(c34)C[C@H]21	.	13µM*	.	.	79µM*!	.	ME-1 growth=11µM*
Cc1cc(=O)oc2c1c(C)nn2-c1nn[nH]n1	14µM*	0.71µM*	?	40µM*	2%	.	G9a inh-2=0.36*
O=C(O)c1ccc(O)c2ncc(N3CCNCC3)cc12	.	.	.	.	.	.	JMJD2E inh-1=4.1µM*;JMJD2E inh-2=?;FDH counter=-36%
CN1CC[C@]2(C)c3cc(O)ccc3N(C)[C@@H]12	.	8.9µM*	.	.	-24%	.	JMJD2E inh-2=10µM*;FDH counter=?
CC(C)Oc1ccc(C(=O)Nc2ccc3c(c2)CCCN3C(=O)c2cccs2)cc1	?	-15%[59 µM]	-15%	-14%	.	.
Cn1c(CNC(=O)c2ccco2)nnc1SCC(=O)N1c2ccccc2Sc2ccccc21	-7%	?	21%	-35%	-4%	.	G9a inh-2=1*
[N-]=[N+]=CC(=O)OCC(N)C(=O)O (centres undefined)	.	.	.	.	-9%	.
COc1ccc(OCC(=O)N2CCN(Cc3ccc(SC)cc3)CC2)cc1	2.5µM*	2.2µM*	?	50µM*!	13%	2%	G9a inh-2=32*

Assay outcomes from PubChem BioAssay.
